In PubChem BioAssay:
Calls of active or inactive are those of the source.

Key:
[1] = tested on: PRMT1 (protein arginine N-methyltransferase 1); assay: PRMT1 binders on small-molecule microarrays, primary screen, biochemical, small-molecule microarray, 635 nm fluorescence (AID 1088); conditions: small-molecule microarray binding, higher = more signal;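 note: binding of Prmt1 protein to compounds spotted on small-molecule microarray slides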
[2] = yeast growth modulation, basal conditions, primary screen, YJM789 clinical isolate, OD600, 24 h (AID 1089);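 note: growth of clinical yeast isolate S. cerevisiae YJM 789 seeded 1000 cells per well; test concentration not given here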; conditions: S. cerevisiae YJM789 growth, higher = more signal, called active from +8 up or from −8 down
[3] = fission yeast growth modulation, primary screen, strain 972, OD600, 24 h, no modulator (AID 1090);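 note: basal condition with compound alone and no growth modifier present; test concentration not given here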; conditions: S. pombe 972 growth, higher = more signal, called active from +8 up or from −8 down
[4] = S. cerevisiae growth modulation with rapamycin, primary screen, strain BY4716, OD600, 96 h (AID 1091); conditions: higher = more signal, called active from +8 up or from −8 down; note: test concentration not given here
[5] = molecular target: Torsin-1A-interacting protein 2 (Homo sapiens) (UniProt Q8NFQ8); assay: LULL1 binders on small-molecule microarray, primary screen, cell lysate, human LULL1 lysate, 635/667 nm fluorescence (AID 1092); conditions: hLULL1 lysate binding, 635 nm fluorescence, higher = more signal;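 note: probe is lysate of COS7 cells overexpressing human LULL1; score merges per-feature 667 nm fluorescence with signal-to-noise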
Torsin-1A-interacting protein 2 (Homo sapiens), sequence (Q8NFQ8 whole entry, looked up): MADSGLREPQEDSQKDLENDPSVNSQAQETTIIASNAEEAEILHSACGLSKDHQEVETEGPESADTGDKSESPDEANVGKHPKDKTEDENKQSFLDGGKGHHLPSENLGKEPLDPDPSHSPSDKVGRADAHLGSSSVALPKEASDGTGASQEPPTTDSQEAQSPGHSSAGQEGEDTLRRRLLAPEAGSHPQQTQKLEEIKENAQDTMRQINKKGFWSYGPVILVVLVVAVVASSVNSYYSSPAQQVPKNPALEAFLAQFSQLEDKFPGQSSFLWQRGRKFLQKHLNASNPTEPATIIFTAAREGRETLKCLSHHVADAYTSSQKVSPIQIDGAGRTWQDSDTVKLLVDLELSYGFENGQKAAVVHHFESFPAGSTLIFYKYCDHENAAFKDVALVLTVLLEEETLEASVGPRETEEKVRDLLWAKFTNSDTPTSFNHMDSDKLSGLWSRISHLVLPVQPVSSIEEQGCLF

[6] = E. coli growth modulation, two-sided OD650, primary screen, E. coli filamentation project, strain DRC41, 24 h (AID 1093); conditions: OD650, 24 h, higher = more signal, called active from +8 up or from −8 down;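 note: MC1000 strain lacking acrAB efflux and sulA so SOS filamentation is blocked; test concentration not given here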
[7] = small-molecule microarray binders of probe aLefty2, primary screen, biochemical, biotinylated probe, 635/667 nm fluorescence (AID 1094); conditions: higher = more signal;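 note: score merges spot fluorescence near 667 nm with spot signal-to-noise ratio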
[8] = tested on: Noggin (protein binding on small-molecule microarray); assay: Noggin binders on small-molecule microarray, primary screen, biochemical, 635/667 nm fluorescence (AID 1095); conditions: 635 nm fluorescence, higher = more signal;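 note: score merges 667 nm feature fluorescence with signal to noise over triplicate slides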
[9] = molecular target: Neurogenic locus notch homolog protein 3 (Homo sapiens) (UniProt Q9UM47); assay: NOTCH3 binders on small-molecule microarray, primary screen, biochemical, 635/667 nm fluorescence (AID 1096); conditions: NOTCH3 binding, 635 nm fluorescence, higher = more signal
Neurogenic locus notch homolog protein 3 (Homo sapiens), sequence (Q9UM47 whole entry, looked up): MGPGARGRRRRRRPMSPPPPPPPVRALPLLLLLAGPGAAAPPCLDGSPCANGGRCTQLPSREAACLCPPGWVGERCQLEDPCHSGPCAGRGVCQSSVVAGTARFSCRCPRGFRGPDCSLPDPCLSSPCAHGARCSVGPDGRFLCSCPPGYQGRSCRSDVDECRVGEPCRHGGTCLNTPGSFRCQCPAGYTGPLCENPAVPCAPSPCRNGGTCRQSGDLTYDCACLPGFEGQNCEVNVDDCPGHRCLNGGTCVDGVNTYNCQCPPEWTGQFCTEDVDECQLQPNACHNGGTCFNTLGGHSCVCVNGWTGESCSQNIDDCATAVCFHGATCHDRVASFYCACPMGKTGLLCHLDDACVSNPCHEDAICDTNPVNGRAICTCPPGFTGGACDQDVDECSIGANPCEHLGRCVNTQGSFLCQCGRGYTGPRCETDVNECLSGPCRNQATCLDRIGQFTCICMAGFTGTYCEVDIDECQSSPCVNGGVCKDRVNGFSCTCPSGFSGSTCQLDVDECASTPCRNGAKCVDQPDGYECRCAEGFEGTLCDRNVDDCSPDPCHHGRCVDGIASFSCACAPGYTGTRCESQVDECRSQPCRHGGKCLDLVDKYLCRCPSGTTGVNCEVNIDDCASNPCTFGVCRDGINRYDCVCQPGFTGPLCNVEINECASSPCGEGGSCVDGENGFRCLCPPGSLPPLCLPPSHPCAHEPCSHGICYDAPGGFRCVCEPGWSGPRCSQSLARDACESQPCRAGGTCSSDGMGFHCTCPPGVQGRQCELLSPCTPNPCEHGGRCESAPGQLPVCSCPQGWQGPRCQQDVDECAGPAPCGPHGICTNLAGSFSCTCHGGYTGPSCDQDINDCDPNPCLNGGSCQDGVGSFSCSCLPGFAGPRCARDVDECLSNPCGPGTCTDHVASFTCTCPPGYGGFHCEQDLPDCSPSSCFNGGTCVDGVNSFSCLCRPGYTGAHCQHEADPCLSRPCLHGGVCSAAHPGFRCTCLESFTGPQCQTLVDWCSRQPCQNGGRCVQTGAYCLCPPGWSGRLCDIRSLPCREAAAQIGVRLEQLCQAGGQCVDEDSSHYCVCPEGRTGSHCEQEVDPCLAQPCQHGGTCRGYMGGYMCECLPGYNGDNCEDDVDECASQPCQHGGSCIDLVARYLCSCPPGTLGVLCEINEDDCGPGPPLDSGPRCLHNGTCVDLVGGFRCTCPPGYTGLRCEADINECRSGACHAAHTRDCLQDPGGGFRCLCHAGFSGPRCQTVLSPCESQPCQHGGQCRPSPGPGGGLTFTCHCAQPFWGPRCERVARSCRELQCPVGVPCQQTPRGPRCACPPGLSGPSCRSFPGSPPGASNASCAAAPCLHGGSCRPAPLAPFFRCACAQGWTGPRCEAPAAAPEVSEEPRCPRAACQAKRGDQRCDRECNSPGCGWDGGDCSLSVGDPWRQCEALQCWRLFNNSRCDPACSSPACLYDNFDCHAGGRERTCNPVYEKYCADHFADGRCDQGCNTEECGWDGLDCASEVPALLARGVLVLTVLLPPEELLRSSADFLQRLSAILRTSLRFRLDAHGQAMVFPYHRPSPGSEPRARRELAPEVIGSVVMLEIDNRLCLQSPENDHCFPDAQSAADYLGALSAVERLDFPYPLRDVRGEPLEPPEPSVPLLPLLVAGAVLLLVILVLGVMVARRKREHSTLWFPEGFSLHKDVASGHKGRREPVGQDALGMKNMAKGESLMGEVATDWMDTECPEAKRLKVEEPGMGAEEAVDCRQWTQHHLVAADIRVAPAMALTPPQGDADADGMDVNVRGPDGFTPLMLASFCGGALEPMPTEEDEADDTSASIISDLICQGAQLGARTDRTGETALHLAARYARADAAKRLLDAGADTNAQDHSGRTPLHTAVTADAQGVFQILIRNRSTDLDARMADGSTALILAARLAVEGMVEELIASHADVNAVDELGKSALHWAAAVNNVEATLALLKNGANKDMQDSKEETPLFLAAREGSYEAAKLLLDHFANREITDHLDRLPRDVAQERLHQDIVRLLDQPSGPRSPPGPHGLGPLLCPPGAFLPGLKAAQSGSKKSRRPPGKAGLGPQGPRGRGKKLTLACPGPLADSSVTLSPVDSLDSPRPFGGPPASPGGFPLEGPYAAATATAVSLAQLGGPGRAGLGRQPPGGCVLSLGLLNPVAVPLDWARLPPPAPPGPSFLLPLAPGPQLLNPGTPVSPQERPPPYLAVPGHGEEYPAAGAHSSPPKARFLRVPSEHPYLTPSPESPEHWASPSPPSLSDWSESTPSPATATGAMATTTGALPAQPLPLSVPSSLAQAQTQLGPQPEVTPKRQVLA

[10] = small-molecule microarray binders of probe aEGFR, primary screen, biochemical, biotinylated probe, 635/667 nm fluorescence (AID 1097); conditions: higher = more signal;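 note: probe is a biotinylated anti-EGFR antibody binding compounds printed on slides; score combines fluorescence near 667 nm and signal to noise of each spot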
[11] = tested on: Plasmodium falciparum Sir2 (PF13_0152, Sir2A); assay: pfSir2 binders on small-molecule microarrays, primary screen, biochemical, small-molecule microarray, 635 nm fluorescence (AID 1098); conditions: small-molecule microarray binding, fluorescence 635 nm; higher = more signal;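 note: score merges spot fluorescence intensity with its signal-to-noise ratio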
[12] = small-molecule microarray binders of probe aDKK1, primary screen, biochemical, biotinylated probe, 635/667 nm fluorescence (AID 1099); conditions: higher = more signal;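 note: score merges 667nm spot fluorescence with signal to noise across triplicate slides; reference of the scale not given here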
[13] = small-molecule microarray binders of probe aCHRDL2, primary screen, biochemical, biotinylated probe, 635/667 nm fluorescence (AID 1100); conditions: higher = more signal
[14] = splicing luciferase reporter signal modulators, primary screen, spliceosome inhibition project, cell-based, HEK293, splice +/- reporter (AID 1101); conditions: luminescence, 24 h, higher = more signal, called active from +8 up or from −8 down;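 note: HEK293 cells carrying a splicing-competent luciferase reporter gene; test concentration not given here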
[15] = molecular target: Fibroblast growth factor 10 (Homo sapiens) (UniProt O15520); assay: FGF10 binders on small-molecule microarrays, primary screen, biochemical, small-molecule microarray, 635 nm fluorescence (AID 1102); conditions: FGF10 binding, fluorescence 635 nm, higher = more signal
Fibroblast growth factor 10 (Homo sapiens), sequence (O15520 whole entry, looked up): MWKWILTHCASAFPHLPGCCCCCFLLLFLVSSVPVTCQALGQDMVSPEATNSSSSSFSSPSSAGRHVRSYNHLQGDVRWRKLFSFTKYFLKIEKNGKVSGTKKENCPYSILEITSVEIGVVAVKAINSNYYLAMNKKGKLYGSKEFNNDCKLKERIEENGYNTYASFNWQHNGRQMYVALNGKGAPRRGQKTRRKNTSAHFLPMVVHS

[16] = tested on: glycogen synthase kinase-3 (GSK3A per assay name; protocol says GSK3B); assay: GSK3 binders on small-molecule microarrays, primary screen, biochemical, small-molecule microarray, 635 nm fluorescence, GSK3A (AID 1103); conditions: small-molecule microarray binding, fluorescence 635 nm; higher = more signal; note: the record names both GSK3A and GSK3B
[17] = molecular target: Epidermal growth factor receptor (Homo sapiens) (UniProt P00533); assay: EGFR binders on small-molecule microarrays, primary screen, biochemical, small-molecule microarray, 635 nm fluorescence (AID 1104); conditions: EGFR binding, higher = more signal;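 note: score merges 667 nm emission intensity with spot signal to noise over triplicate slides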
Epidermal growth factor receptor (Homo sapiens), sequence (P00533 whole entry, looked up): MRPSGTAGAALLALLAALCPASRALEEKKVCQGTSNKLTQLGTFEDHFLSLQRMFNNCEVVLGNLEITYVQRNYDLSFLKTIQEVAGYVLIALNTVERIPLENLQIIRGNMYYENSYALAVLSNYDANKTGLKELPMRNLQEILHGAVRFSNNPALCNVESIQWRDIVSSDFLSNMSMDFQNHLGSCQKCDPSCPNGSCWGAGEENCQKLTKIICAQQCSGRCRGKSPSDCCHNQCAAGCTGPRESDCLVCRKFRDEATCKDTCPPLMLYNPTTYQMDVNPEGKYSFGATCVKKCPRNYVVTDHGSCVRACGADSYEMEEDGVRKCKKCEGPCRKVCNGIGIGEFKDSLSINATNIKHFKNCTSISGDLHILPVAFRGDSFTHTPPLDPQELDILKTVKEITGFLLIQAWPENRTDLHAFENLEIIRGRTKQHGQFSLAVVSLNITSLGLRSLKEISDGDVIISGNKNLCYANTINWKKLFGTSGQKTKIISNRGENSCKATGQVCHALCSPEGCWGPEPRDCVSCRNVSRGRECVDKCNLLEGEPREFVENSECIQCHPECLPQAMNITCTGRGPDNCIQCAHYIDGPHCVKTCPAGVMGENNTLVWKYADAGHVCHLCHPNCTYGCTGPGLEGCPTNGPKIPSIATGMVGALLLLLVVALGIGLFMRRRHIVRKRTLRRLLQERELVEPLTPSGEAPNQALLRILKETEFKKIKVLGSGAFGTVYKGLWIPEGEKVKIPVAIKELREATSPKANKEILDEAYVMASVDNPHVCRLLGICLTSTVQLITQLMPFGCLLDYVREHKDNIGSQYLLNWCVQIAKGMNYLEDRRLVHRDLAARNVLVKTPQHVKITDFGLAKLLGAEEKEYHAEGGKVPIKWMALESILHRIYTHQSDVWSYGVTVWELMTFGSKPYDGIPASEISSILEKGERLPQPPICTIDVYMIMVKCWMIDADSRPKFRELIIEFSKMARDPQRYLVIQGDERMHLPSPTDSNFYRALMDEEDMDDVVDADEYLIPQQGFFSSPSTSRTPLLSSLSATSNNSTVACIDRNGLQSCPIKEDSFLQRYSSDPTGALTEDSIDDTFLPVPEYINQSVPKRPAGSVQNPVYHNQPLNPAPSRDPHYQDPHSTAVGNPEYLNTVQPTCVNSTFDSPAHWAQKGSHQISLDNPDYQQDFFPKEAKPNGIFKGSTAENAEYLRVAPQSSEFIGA

[18] = molecular target: Follistatin-related protein 3 (Homo sapiens) (UniProt O95633); assay: FSTL3 binders on small-molecule microarrays, primary screen, biochemical, small-molecule microarray, 635 nm fluorescence (AID 1105); conditions: FSTL3 binding, higher = more signal;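 note: score merges emission near 667 nm and signal to noise per printed spot across three slides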
Follistatin-related protein 3 (Homo sapiens), sequence (O95633 whole entry, looked up): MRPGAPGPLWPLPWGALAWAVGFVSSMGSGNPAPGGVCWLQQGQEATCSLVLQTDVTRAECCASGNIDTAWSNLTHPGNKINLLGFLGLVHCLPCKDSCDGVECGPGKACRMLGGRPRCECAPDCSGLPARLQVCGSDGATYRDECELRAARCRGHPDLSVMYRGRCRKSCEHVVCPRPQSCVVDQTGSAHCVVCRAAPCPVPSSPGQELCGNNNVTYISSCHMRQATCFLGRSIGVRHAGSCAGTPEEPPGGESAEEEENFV

[19] = molecular target: Dickkopf-related protein 1 (Homo sapiens) (UniProt O94907); assay: DKK1 binders on small-molecule microarrays, primary screen, biochemical, small-molecule microarray, 635 nm fluorescence scan (AID 1106); conditions: DKK1 binding, higher = more signal;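 note: score merges emission near 667 nm with signal to noise over three replicate slides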
Dickkopf-related protein 1 (Homo sapiens), sequence (O94907 whole entry, looked up): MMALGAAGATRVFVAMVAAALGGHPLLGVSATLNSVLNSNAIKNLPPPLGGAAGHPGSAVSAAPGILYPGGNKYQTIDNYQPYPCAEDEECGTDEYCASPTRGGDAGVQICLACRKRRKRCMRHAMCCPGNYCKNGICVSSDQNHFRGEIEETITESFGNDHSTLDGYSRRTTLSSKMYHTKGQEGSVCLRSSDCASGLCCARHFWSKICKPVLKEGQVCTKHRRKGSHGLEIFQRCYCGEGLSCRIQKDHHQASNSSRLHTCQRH

[20] = tested on: Inhibin beta A chain (activin A); assay: INHBA (activin A) binders on microarrays, primary screen, biochemical, small-molecule microarray, 635 nm fluorescence scan (AID 1107); conditions: small-molecule microarray binding, higher = more signal;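 note: mouse activin A protein probed at 4.33 µg/mL on printed slides; score merges bound-protein fluorescence near 667 nm with spot signal-to-noise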

SMILES | composite z-score [1] | z-score [2] | z-score [3] | z-score [4] | composite z-score [5] | z-score [6] | composite z-score [7] | composite z-score [8] | composite z-score [9] | composite z-score [10] | composite z-score [11] | composite z-score [12] | composite z-score [13] | z-score [14] | composite z-score [15] | composite z-score [16] | composite z-score [17] | composite z-score [18] | composite z-score [19] | composite z-score [20]
Cc1ccc(S[C@]2(C(=O)NCC(F)(F)F)CC(=O)N(Cc3ccccc3C(F)(F)F)[C@@H]2c2ccc(CO)cc2)cc1 | 0.895 | -0.837 (inactive) | 0.0848 (inactive) | -0.203 (inactive) | 1.67 | -0.254 (inactive) | 0.145 | -0.872 | -0.462 | -0.0416 | -0.57 | 0.228 | 0.942 | 0.338 (inactive) | -0.83 | -1.23 | -0.548 | -1.51 | -1.07 | 0.247
CCOC(=O)C1=CCC(c2cc3ccccc3[nH]2)N(CCN2CC(C(=O)OCC)=CCC2c2cc3ccccc3[nH]2)C1 (stereo not given) | 1.4 | -1.61 (inactive) | 0.97 (inactive) | -0.34 (inactive) | 3.38 | 0.053 (inactive) | 0.0094 | 0.38 | 0.862 | -0.0084 | 0.497 | 0.237 | 0.368 | -1.3 (inactive) | 0.631 | 1.03 | 0.149 | 0.673 | 0.0665 | 1.14
C=C(CCCC)C(=O)CC[C@H](OC(=O)c1ccccc1-c1ccccc1C(=O)O)c1ccc(OCCO)cc1 | 0.636 | -0.338 (inactive) | -1.48 (inactive) | -1.88 (inactive) | 1.65 | 0.836 (inactive) | -0.0563 | 1.43 | 0.171 | -0.0197 | 1.25 | -0.253 | -0.403 | 1.02 (inactive) | 0.569 | 0.107 | 0.12 | 0.0258 | 0.248 | 1.09
O=C1c2ccccc2[C@@]2(Cc3ccccc3N(Cc3ccccc3)C2=O)[C@H](c2ccc(CO)cc2)N1Cc1ccccc1Cl | 0.11 | -0.251 (inactive) | -0.602 (inactive) | -2.35 (inactive) | -0.394 | -0.499 (inactive) | -0.0812 | -0.109 | -0.149 | -0.146 | -0.493 | -0.0131 | 0.28 | -1.06 (inactive) | -0.377 | -1.35 | -0.804 | -0.277 | -0.666 | 0.54
C=CCOC(=O)[C@H]1[C@@H]2C(=O)O[C@@H](c3ccccc3)[C@@H](c3ccccc3)N2[C@@H](c2ccc(OCCOC(=O)[C@@H]3C[C@@H]4C(=O)N[C@@H](CCCCNC(C)=O)C(=O)N4[C@@H]3c3cccc(OCCO)c3)cc2)[C@]12C(=O)Nc1ccccc12 | 1.54 | 0.591 (inactive) | 0.633 (inactive) | 2.18 (inactive) | 2.36 | -0.471 (inactive) | 0.0636 | 1.34 | 1.06 | -0.0103 | 1.43 | 0.171 | 0.042 | 0.736 (inactive) | 0.794 | 1.32 | 0.793 | 0.726 | 0.698 | 0.239
CC(=O)c1ccc(C(O)C2C=CC3C(=O)N(c4ccccc4)C(=O)C3N2Nc2ccc(C(C)C)cc2)cc1 (stereo not given) | 1.08 | 1.24 (inactive) | 1.55 (inactive) | -0.0304 (inactive) | 2.24 | -0.541 (inactive) | 0.136 | 0.101 | 1.07 | 0.187 | 0.696 | 1.46 | 0.865 | -0.385 (inactive) | 1.01 | 0.806 | 0.314 | 1.25 | -0.0216 | 1.05
CC=CC(O)C1C=CC2C(=O)NC(=O)C2N1Nc1ccc(Cl)cc1Cl (stereo not given) | -0.193 | -6.04 (inactive) | -2 (inactive) | 0.624 (inactive) | 2.28 | -1.13 (inactive) | 0.0598 | -0.376 | 0.0204 | -0.148 | 0.547 | 0.171 | 0.55 | 1.9 (inactive) | 0.506 | -1.11 | 0.277 | 0.46 | 0.522 | 1.42
O=C1O[C@H](c2ccccc2)[C@H](c2ccccc2)N2[C@H]1[C@@H](C(=O)O)[C@]1(C(=O)Nc3ccc(C#CCCO)cc31)[C@H]2c1ccc(OCCO)cc1 | 0.862 | 0.19 (inactive) | -0.428 (inactive) | -0.502 (inactive) | 1.98 | 1.71 (inactive) | 0.547 | 0.452 | 0.105 | -0.0304 | -0.164 | 0.564 | 0.834 | -0.155 (inactive) | 1.12 | 1.27 | 0.0453 | 0.446 | 0.488 | 1.31
N#Cc1ccc(NN2C(C(O)C3CC=CCC3)C=CC3C(=O)N(c4ccccc4)C(=O)C32)cc1 (stereo not given) | 0.995 | 0.609 (inactive) | 0.773 (inactive) | 1.99 (inactive) | 3.5 | -0.645 (inactive) | -0.0873 | 0.179 | 1.1 | 0.0149 | 0.602 | 0.417 | 0.728 | 1.6 (inactive) | 1.09 | 0.79 | 1.44 | 1.38 | -0.141 | 1.25
C=CCOC(=O)[C@H]1[C@@H]2C(=O)O[C@@H](c3ccccc3)[C@@H](c3ccccc3)N2[C@@H](c2ccc(OCCOC(=O)[C@@H]3C[C@@H]4C(=O)N[C@@H](CCCC[N+](C)(C)C)C(=O)N4[C@@H]3c3ccc(O)cc3)cc2)[C@]12C(=O)Nc1ccc(I)cc12 | 1.53 | 2.31 (inactive) | -1.21 (inactive) | 1.34 (inactive) | 2.44 | -1.94 (inactive) | -0.09 | 1.31 | 1.14 | 0.06 | 1.1 | 0.031 | -0.211 | -0.21 (inactive) | 1.2 | 1.24 | 0.934 | 1.21 | 1.07 | 0.723
